Test results published in PubChem BioAssay AID624483 (NMMLSC, 2012).
Among all 360,000 compounds or so, about 11,000 (3.1%) were called active. Roughly 2% stayed inconclusive and do not appear here. The list comes from a sample in which actives are over-represented; it also holds similar structures and randomly drawn compounds. Unmarked numbers belong to inactive results. No stated cut-off is given here; in the data, active means fluorescence intensity above about 16000; inconclusive means no clear call, values can overlap the other calls; inactive means below that.

Test: counter-screen for toxin protease inhibitors: compound fluorescence, primary screen, artefact control for toxin protease inhibitor project, biochemical, multiplex microsphere, HTS (AID 624483)
Details: compound autofluorescence counterscreen, microsphere flow cytometry; active compounds read high
Compound `CC(O)C(NS(=O)(=O)c1ccc(Cl)cc1)C(=O)OCc1cc([N+](=O)[O-])cc2c1OCOC2` (stereo unspecified) has a fluorescence intensity of 3270.
With `CCOc1ccc(C(=O)COC(=O)c2ccc(-n3cnnn3)cc2)cc1` the fluorescence intensity was 5640.
`CNC(=O)CN1C(=O)NC(c2ccccc2)(c2ccccc2)C1=O` showed a fluorescence intensity of 4630.
Work on `O=C(CN(C(=O)c1nsc(Cl)c1Cl)c1cccc(F)c1)NC1CCCC1` yielded a fluorescence intensity of 4350.
`CCOC(=O)C1Nc2ccc(C(F)(F)F)cc2C2C=CCC12` (stereo unspecified) gave a fluorescence intensity of 2760.
In the case of `O=C(Cc1ccc(Cl)cc1)NCc1nc(-c2ccccc2)no1`, the fluorescence intensity was 3500.
`C=C(C)CNC(=S)Nc1ccc(S(=O)(=O)Nc2cnc3ccccc3n2)cc1` gave a fluorescence intensity of 4200.
`COC(=O)C1=C(C)N(C)C(=S)NC1c1cc(OC)ccc1OC` (stereo unspecified) gave a fluorescence intensity of 4360.
With `CCOc1cc(C2C(C(=O)OC)=CN(C3CCCC3)C=C2C(=O)OC)cc(Br)c1O` the fluorescence intensity was 8950.
Compound `C=CCC[C@@H](CCCCC)OC(=O)/C=C/[C@@H](O)[C@H](O)C[C@H](O)CC=C` has a fluorescence intensity of 6190.
With `O=C(CNC(=O)c1cc2c(s1)CCC2)Nc1ccccc1Br` the fluorescence intensity was 24100 (active).
`Nc1nc2cc(Cl)ccc2n1N` showed a fluorescence intensity of 6290.
For `CCOc1nnc(C)c2c(C)n(-c3cccc(Cl)c3)nc12`, the fluorescence intensity was 23500 (active).
Compound `O=C(CP(=O)(c1ccccc1)c1ccccc1)N1CCOCC1` has a fluorescence intensity of 4810.
For `COC(=O)CCSc1nccn1Cc1ccccc1`, the fluorescence intensity was 20500 (active).
With `CC(=O)Nc1cncc(-c2ccccc2CO)n1` the fluorescence intensity was 3670.
In the case of `NS(=O)(=O)c1ccc(Nc2nc(-c3ccccc3)cs2)cc1`, the fluorescence intensity was 23200 (active).
Compound `CCn1c(SCC(=O)Nc2cc(C)ccc2C)nnc1-c1cnccn1` has a fluorescence intensity of 4580.
With `CCOC(=O)N1CCC(Nc2c(NCCN3CCN(c4cccc(Cl)c4)CC3)c(=O)c2=O)CC1` the fluorescence intensity was 4590.
`CCNC(=O)NC(=O)C(C)OC(=O)c1cc(S(=O)(=O)N2CCCCCC2)ccc1OC` (stereo unspecified) showed a fluorescence intensity of 3480.
`COc1ccc(CN2CC(C(=O)NC3CCCCC3)CC2=O)cc1` (stereo unspecified) showed a fluorescence intensity of 4380.
Work on `COc1ccc2oc(=O)cc(CN3CCOCC3)c2c1` yielded a fluorescence intensity of 4180.
With `Cn1nnnc1SCC(=O)N1CCN(Cc2ccccc2)CC1` the fluorescence intensity was 19800 (active).
`CCOc1ccc2sc(NS(=O)(=O)c3ccc(N)cc3)nc2c1` showed a fluorescence intensity of 3350.
`CCOc1ccc(-c2cn(S(=O)(=O)c3cccc4nsnc34)nc2N)cc1` showed a fluorescence intensity of 4610.
In the case of `O=CN1CCN(C(=O)c2ccc3c(c2)OCO3)CC1`, the fluorescence intensity was 6220.
For `COc1ccc(CCNC(=O)CN2C(=O)CCSc3ccccc32)c(OC)c1`, the fluorescence intensity was 4070.
In the case of `Oc1ccc2nc(Cc3ccccc3)[nH]c2c1`, the fluorescence intensity was 4090.
`COc1ccc(Cl)cc1-c1cc(C(=O)Nc2cc(OC)c(OC)c(OC)c2)[nH]n1` gave a fluorescence intensity of 3880.
For `CCN(CC)c1ccc(C(=O)OCC(=O)c2ccco2)cc1`, the fluorescence intensity was 4360.
In the case of `COc1ccc(OC)c(CN2C(=O)CCC2(C)c2nnnn2Cc2ccccc2)c1` (stereo unspecified), the fluorescence intensity was 5850.
For `CCS(=O)(=O)c1ccc2oc(SCC(=O)N3c4ccccc4CC3C)nc2c1` (stereo unspecified), the fluorescence intensity was 8960.
`CC(=O)Nc1cc(-c2ccccc2F)cn2c(-c3cccc(C(F)(F)F)c3)cnc12` gave a fluorescence intensity of 3600.
For `CCCNC(=O)C1(C)CCCN(Cc2c(C)nn(-c3ccccc3)c2C)C1` (stereo unspecified), the fluorescence intensity was 3870.
Compound `CC(C)c1cccc(C(C)C)c1Nc1cn[nH]c1` has a fluorescence intensity of 6170.
Compound `COc1ccc2c(CC(=O)NNC(=O)c3ccccc3F)coc2c1` has a fluorescence intensity of 2950.
For `N#Cc1ccc(C(=O)Nc2nc(-c3cccs3)c(C(=O)C(F)(F)F)s2)cc1`, the fluorescence intensity was 4970.
For `CCOc1ccc(N(CC(=O)Nc2cccc(OC)c2)S(C)(=O)=O)cc1`, the fluorescence intensity was 4460.
Compound `COc1cccc(C(=O)OCc2cc(=O)oc3c(C)c(C)ccc23)c1OC` has a fluorescence intensity of 5450.
`CCn1c(CNC(=O)c2ccc(OC)c(OC)c2)nnc1SCC(=O)Nc1ccccc1` gave a fluorescence intensity of 11100.
`CCN(CC)C(=O)C1CCCN(Cc2cccc(Cl)c2)C1` (stereo unspecified) showed a fluorescence intensity of 2940.
For `COc1ccc(CC(=O)Nc2sc(Cc3ccccc3)c(C)c2C(N)=O)cc1`, the fluorescence intensity was 22200 (active).
`COc1ccc(CC(=O)Nc2c(C(N)=O)oc3ccccc23)cc1` gave a fluorescence intensity of 6330.
In the case of `O=C(CN1CCSCC1)N/N=C/c1ccc(F)cc1`, the fluorescence intensity was 19800 (active).
`COc1ccc(Cl)cc1NC(=O)c1oc(C)nc1C` showed a fluorescence intensity of 11300.
Compound `CC(=O)N1Cc2cc(C(=O)NCc3cccc(F)c3)nc(-c3cccc(C4=CCCCC4)c3)c2[C@H]1CCO` has a fluorescence intensity of 5630.
With `COC(=O)Nc1ccc(S(=O)(=O)N2CCN(CCN3C(=O)C4C5C=CC(C5)C4C3=O)CC2)cc1` (stereo unspecified) the fluorescence intensity was 21300 (active).
Work on `CCCC(=O)N1c2ccccc2NC2=C(C(=O)CCC2)C1c1ccc(F)cc1` (stereo unspecified) yielded a fluorescence intensity of 6490.
`COc1ccccc1CC(=O)Nc1ccc(S(=O)(=O)N2CCCC2)cc1` showed a fluorescence intensity of 4360.
With `COCCNc1nc(Nc2ccccc2Cl)c2sc(-c3ccccc3)cc2n1` the fluorescence intensity was 3680.
Compound `O=C(c1c(F)cccc1Cl)N1CCN(c2ccccn2)CC1` has a fluorescence intensity of 6090.
For `CCN(Cc1nc2ccccc2c(=O)[nH]1)Cc1cc(=O)oc2cc(C)c(C)cc12`, the fluorescence intensity was 22700 (active).
For `OC(c1ccc(Cl)cc1)c1ncc(-c2ccc(Cl)cc2)[nH]1` (stereo unspecified), the fluorescence intensity was 3850.
Compound `CCOC(=O)Cn1c(CN(Cc2ccccc2)Cc2ccccc2)nc2c1c(=O)[nH]c(=O)n2C` has a fluorescence intensity of 11200.
In the case of `COc1cccc(CN2C(=O)CCC2(C)C(=O)NC2CCCCCC2)c1` (stereo unspecified), the fluorescence intensity was 21300 (active).
`Cc1ccc(S(=O)(=O)N2CCC(C)CC2)cc1C(=O)NCc1ccccn1` gave a fluorescence intensity of 5690.
